Test results from paper PMC5540273 (PLoS ONE, 2017).

Experiments:
Details in all cases: concentration: 1 μM, replicates: in singlicate; n = 1
NEK4 = test system: NEK4
NEK5 = test system: NEK5
NEK6 = test system: NEK6
NEK7 = test system: NEK7
NEK9 = test system: NEK9
NIK = test system: T1, NIK
T1 construct: gene MAP3K14

NIM1 = test system: T2, NIM1
T2 construct: gene MGC42105

NLK = test system: NLK
OSR1 = test system: T3, OSR1
T3 construct: gene OXSR1

PAK1 = test system: PAK1
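Also: KINOMEscan kinase panel screen.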

| Structure (SMILES) | %Inh (NEK4) [%] | %Inh (NEK5) [%] | %Inh (NEK6) [%] | %Inh (NEK7) [%] | %Inh (NEK9) [%] | %Inh (NIK) [%] | %Inh (NIM1) [%] | %Inh (NLK) [%] | %Inh (OSR1) [%] | %Inh (PAK1) [%] |
| --- | --- | --- | --- | --- | --- | --- | --- | --- | --- | --- |
| O=C(Nc1n[nH]c2nc(-c3ccccc3)c(Br)cc12)C1CC1 [SB-708998] | 3 | 2 | 0 | 0 | 3 | 31 | 9 | 33 | 11 | 10 |
| CCS(=O)c1ccc(-c2coc3ccc(-c4nnc(C)o4)cc23)cc1 (centres unmarked) | 0 | 0 | 0 | 0 | 0 | 0 | 11 | 0 | 0 | 0 |
| CN(C)c1cc(-c2ccc3c(N)n[nH]c3c2)nc(N)n1 [GSK2219329] | 0 | 2 | 0 | 0 | 0 | 0 | 21 | 1 | 0 | 9 |
| CCC(=O)c1c(-c2ccccc2)c2cc(Cl)ccc2c(=O)n1Cc1cc(C(=O)NC2CC2)n(C)n1 | 16 | 0 | 8 | 0 | 0 | 0 | 1 | 0 | 0 | 20 |
| COc1ccc(-c2cc3c(C)nc(N)nc3n([C@H]3CC[C@H](O)CC3)c2=O)cn1 | 0 | 0 | 0 | 0 | 0 | 2 | 0 | 13 | 0 | 7 |
| COC(=O)c1c(-c2ccccc2)c2cc(C)ccc2c(=O)n1Cc1ccccc1 | 0 | 0 | 0 | 0 | 0 | 100 | 0 | 0 | 0 | 24 |
| Cc1cc(Nc2nc(-c3cccc(C)n3)nc3ccccc23)ccn1 [GW872411] | 0 | 6 | 0 | 0 | 0 | 16 | 0 | 0 | 0 | 0 |
| CCc1nc(-c2cccc(C)c2)c(-c2ccncc2)s1 | 0 | 0 | 3 | 0 | 0 | 0 | 0 | 81 | 0 | 28 |
| COc1ccc(-c2coc3ccc(-c4nnc(SCc5cccc(C#N)c5)o4)cc23)cc1 | 3 | 0 | 16 | 0 | 0 | 2 | 5 | 0 | 0 | 18 |
| O=C(Nc1ccc2c(c1)OCO2)NC1CCN(c2ccnc(NCc3ccc(F)cc3)n2)CC1 [GSK1379859] | 23 | 17 | 0 | 0 | 11 | 12 | 0 | 11 | 3 | 0 |
| Cc1nn2c(=O)cc(N3CCOCC3)nc2n1Cc1cccc(Cl)c1Cl [GSK2342769] | 9 | 0 | 0 | 0 | 0 | 0 | 12 | 0 | 8 | 9 |
| Cl.NS(=O)(=O)c1cccc(Nc2cc(-c3ccc(F)cc3)n[nH]2)c1 [GW824645] | 0 | 0 | 0 | 0 | 0 | 45 | 3 | 0 | 0 | 4 |
| COC(=O)c1c(-c2ccccc2)c2cc(Br)ccc2c(=O)n1Cc1ccc(NC(=O)CCC(=O)O)cc1 | 1 | 0 | 7 | 18 | 11 | 0 | 2 | 0 | 14 | 15 |
| CCC(=O)c1c(-c2ccccc2)c2cc(Cl)ccc2c(=O)n1Cc1ccc(C(=O)O)cc1 | 0 | 0 | 0 | 0 | 0 | 0 | 0 | 0 | 0 | 0 |
| COc1cc(OC)cc(-c2cc3cnc(N)nc3nc2NC(=O)NC(C)(C)C)c1 | 0 | 0 | 0 | 1 | 0 | 1 | 0 | 0 | 0 | 0 |
| Cc1cccc(-c2nc(Nc3ccc4c(cnn4C)c3)c3ccccc3n2)n1 [GW876731] | 0 | 49 | 12 | 2 | 5 | 11 | 16 | 25 | 0 | 6 |
| CCn1c(-c2nonc2N)nc2ccccc21 [SB-693162/GW549034] | 11 | 18 | 17 | 12 | 0 | 24 | 2 | 0 | 24 | 0 |
| O=C1NC(=O)C(c2ccccc2)=C1Nc1cccc(O)c1 [SB-390534] | 13 | 0 | 0 | 14 | 0 | 3 | 100 | 0 | 0 | 0 |

| Structure (SMILES) | %Inh (NEK4) [%] | %Inh (NEK5) [%] | %Inh (NEK6) [%] | %Inh (NEK7) [%] | %Inh (NEK9) [%] | %Inh (NIK) [%] | %Inh (NIM1) [%] | %Inh (NLK) [%] | %Inh (OSR1) [%] | %Inh (PAK1) [%] |
| --- | --- | --- | --- | --- | --- | --- | --- | --- | --- | --- |
| COc1cc(Nc2nccc(N3CCC(NC(=O)C4COc5ccccc5O4)C3)n2)cc(OC)c1OC (centres unmarked) [GSK1379761] | 7 | 97.3 | 21 | 49 | 37 | 42 | 28 | 5 | 2 | 0 |
| CN1C(=O)C(Nc2cc(Cl)c(O)c(Cl)c2)=C(c2ccc(Cl)cc2)C1=O [SB-404321] | 0 | 7 | 0 | 0 | 0 | 30 | 0 | 0 | 0 | 0 |
| Cc1nnc(-c2ccc3ncn(-c4ccc(S(C)=O)cc4)c3c2)o1 (centres unmarked) | 0 | 0 | 17 | 2 | 13 | 3 | 0 | 0 | 0 | 8 |
| C[C@@H]1CC[C@H](C(=O)NC2CCCCC2)CN1c1cc(-c2ccc3c(N)n[nH]c3c2)nc(N)n1 [GSK2291363] | 18 | 22 | 26 | 0 | 25 | 32 | 14 | 7 | 17 | 15 |
| O=C(Nc1n[nH]c2nc(-c3ccccc3)c(Cl)cc12)C1CC1 [SB-734909] | 23 | 11 | 0 | 0 | 2 | 13 | 6 | 11 | 0 | 0 |
| CCCNC(=O)Nc1ccc(Oc2ncnc3ccn(C)c23)cc1 | 0 | 0 | 13 | 0 | 11 | 0 | 0 | 0 | 17 | 17 |
| Nc1nc(-c2ccccc2F)c(-c2ccnc3ccccc23)s1 [GW560459] | 0 | 0 | 0 | 8 | 53 | 17 | 22 | 27 | 4 | 18 |
| CCC(=O)c1c(-c2ccccc2)c2cc(Cl)ccc2c(=O)n1Cc1cc(S(C)(=O)=O)n(CCC(C)(C)O)n1 | 0 | 17 | 14 | 1 | 0 | 0 | 0 | 0 | 0 | 20 |
| CCS(=O)(=O)c1ccc(OC)c(Nc2ncc(-c3ccc(F)cc3)o2)c1.Cl [GW591947] | 0 | 9 | 0 | 0 | 11 | 0 | 5 | 22 | 4 | 0 |
| COc1cccc(C2=C(N(C)c3ccccc3)C(=O)NC2=O)c1 [SB-334865] | 0 | 0 | 0 | 0 | 0 | 100 | 21 | 29 | 0 | 1 |
| Cc1cccc(-c2cc(-c3c[nH]nc3-c3ccccn3)ccn2)c1 [GW679395] | 0 | 7 | 0 | 0 | 0 | 19 | 6 | 32 | 0 | 24 |
| COc1cc2nccc(Nc3cccc(Oc4ccccc4)c3)c2cc1OC.Cl [GW284543] | 3 | 0 | 0 | 11 | 27 | 37 | 19 | 24 | 4 | 0 |
| Cc1ccc(Oc2ccc(Nc3ncnc4cc[nH]c34)cc2C)cn1 | 3 | 0 | 17 | 10 | 5 | 0 | 58 | 0 | 0 | 37 |
| CC(C)(C)c1ccc(C(=O)Nc2cn3cc(-c4ccccc4)ccc3n2)cc1 | 0 | 0 | 0 | 0 | 0 | 0 | 19 | 0 | 0 | 0 |
| Cc1ccccc1COc1cc(-n2cnc3cc(Cl)ccc32)sc1C(N)=O [GW813349] | 0 | 6 | 0 | 4 | 0 | 9 | 5 | 0 | 0 | 0 |
| Nc1ncnc2c1ncn2-c1cccc2ccccc12 [SKF-97184] | 0 | 0 | 0 | 0 | 0 | 2 | 13 | 0 | 0 | 3 |
| O=C(NCCNc1ccnc(Nc2ccc(F)cc2)n1)Nc1ccc2c(c1)OCO2 [GSK1379882] | 0 | 15 | 0 | 0 | 12 | 22 | 18 | 0 | 0 | 0 |
